Compound activity as filed in PubChem BioAssay.
The list is not random: actives were taken first. Their share in the collection is about 3.4%.
TEAD-YAP block = TEAD-YAP interaction inhibition, primary screen, TEAD-YAP interaction inhibitor project, luminescence, HEK-TIYL cells; TEAD-Gal4/YAP UAS-luciferase luminescence; 1.4% of 640,000 active; AID 1259422, 2018; inhibition, % at 9.12 µM; in the data active = inhibition above about 32%;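 also: 0% = median of test compound wells and 100% = reference inhibitor wells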
MITF inh = MITF inhibitors, primary screen, biochemical, AlphaScreen, human. Microphthalmia-associated transcription factor (Homo sapiens), O75030. AlphaScreen MITF homodimerization, bead proximity signal. inhibition, % at 2.6 µM. 0.91% of 650,000 active. AID 1259374, 2018; in the data active = inhibition above about 50%;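 also: 0% = vehicle wells with protein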
FBW7 activator = FBW7 E3 ligase activators, primary screen, biochemical, AlphaScreen, human; 0.13% of 650,000 active; normalized activity (activation), % at 26.1 µM; F-box/WD repeat-containing protein 7 (Homo sapiens), Q969H0; AlphaScreen FBW7–phospho-cyclin E peptide binding, activator screen; in the data active = normalized activity above about 1.9%;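 also: purified mutant Fbw7 with reduced substrate affinity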
Target sequence (Q969H0 whole entry, looked up): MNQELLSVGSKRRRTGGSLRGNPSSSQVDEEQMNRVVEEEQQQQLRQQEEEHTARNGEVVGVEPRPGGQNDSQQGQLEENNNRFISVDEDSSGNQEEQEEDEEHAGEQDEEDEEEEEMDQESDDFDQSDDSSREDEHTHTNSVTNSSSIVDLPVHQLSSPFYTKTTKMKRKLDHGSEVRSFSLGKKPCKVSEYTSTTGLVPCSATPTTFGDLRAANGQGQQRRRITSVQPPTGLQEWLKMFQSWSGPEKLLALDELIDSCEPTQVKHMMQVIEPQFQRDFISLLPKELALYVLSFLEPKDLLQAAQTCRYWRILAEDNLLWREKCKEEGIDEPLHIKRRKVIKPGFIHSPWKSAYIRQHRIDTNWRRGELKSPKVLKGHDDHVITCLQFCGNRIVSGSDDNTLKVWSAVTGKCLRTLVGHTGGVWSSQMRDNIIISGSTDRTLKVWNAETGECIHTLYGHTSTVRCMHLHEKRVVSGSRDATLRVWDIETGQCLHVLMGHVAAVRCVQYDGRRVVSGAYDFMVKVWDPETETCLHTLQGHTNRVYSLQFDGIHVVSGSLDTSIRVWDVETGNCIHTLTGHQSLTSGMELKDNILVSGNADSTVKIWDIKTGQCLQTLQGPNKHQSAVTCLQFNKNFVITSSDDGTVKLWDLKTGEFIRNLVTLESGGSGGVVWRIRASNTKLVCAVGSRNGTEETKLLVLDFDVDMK
GPR151 activ = activators of human GPR151, primary screen, cell-based, PathHunter beta-arrestin, luminescence | 1% of 650,000 active | PathHunter beta-arrestin GPR151 cells | G-protein coupled receptor 151 (Homo sapiens), Q8TDV0 | activation, % at 11.2 µM; in the data active = activation above about 4.9%;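 also: 0% = median of compound wells and 100% = cells with positive control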
GPR151 conf act = GPR151 activators, triplicate retest, confirmation, cell-based, PathHunter beta-arrestin, luminescence | shares compounds with GPR151 activ | GPR151 PathHunter beta-arrestin cells, 90 min; % of EA-reagent control over plate median | activation, % at 11.2 µM | 6,700 tested, under 10 active;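 active = mean percent activation across replicates above the confirmation screen cutoff of 4.91%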
GPR119 counter = GPR119 activators in beta-arrestin cells, counter-screen for GPR151 activator project, cell-based, PathHunter beta-arrestin, luminescence, triplicate; shares compounds with GPR151 activ; 90 min; 0 = compound-well median, 100 = enzyme-acceptor control; activation, % at 11.2 µM; 0.3% of 6,700 active; AID 1508611, 2020;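 active = mean percent activation in the counterscreen above 29.09%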;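 also: counterscreen on off-target GPR119 to flag nonselective hits from the GPR151 activator screen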
The depositor's hits bear a star; / = not tested or not shown; ! = a repeat was not active.

SMILES	TEAD-YAP block	MITF inh	FBW7 activator	GPR151 activ	GPR151 conf act	GPR119 counter
CCOC(=O)c1c(NC(=O)CN2c3ccccc3CC2C)sc2c1CCC2 (centres undefined)	-1.6	45.7	-0.2	0.1	/	/
CCOC(=O)CCNC(=O)N1CCCC(N(C)CCc2ccccn2)C1 (centres undefined)	-2.8	-2.2	-0.1	5.4*	0.7	-1.9
O=C(c1n[nH]c(=O)c2ccccc12)N1CCCCCC1	-0.3	17.1	0.1	5.6*	-0.5	6.0
CCC(=O)NC(=S)Nc1cccc2ccccc12	-1.7	10.2	-0.1	1.3	/	/
N#CNc1ccc(S(=O)(=O)N2CCOCC2)cc1N=C=S	0.0	-5.7	0.0	-0.1	/	/
CCOC(=O)c1c(-c2ccccc2)oc2ccc(OCc3ccc(C(=O)OC)cc3)cc12	-2.0	-2.7	0.0	11.9*	0.3	17.9
Nc1ccc2nc(-c3ccc(Cl)cc3)[nH]c2c1	-54.2	16.9	0.7	-4.2	/	/
CC(C)CN(C(=O)c1ccccc1Cl)c1nnc(-c2ccncc2)s1	-5.5	12.2	-1.3	6.3*	0.1	-2.1
CC(=O)n1nc(NCc2ccccc2)nc1NCc1ccccc1	-0.7	-6.2	0.1	0.2	/	/
O=C1NCC2=C1C(c1ccccc1)Nc1ccccc1N2 (centres undefined)	-0.8	-0.5	0.0	0.5	/	/
Cc1nnc(SCC(=O)Nc2ccc(C(C)(C)C)cc2)s1	-14.3	-5.0	0.1	-1.8	/	/
COc1cccc2cc(-c3nnc(Nc4ccccc4)s3)c(=O)oc12	-19.2	-4.0	-0.1	0.0	/	/
Cc1ccc(OCC(=O)N/N=C/c2cc3c(cc2[N+](=O)[O-])OCO3)cc1C	5.6	18.3	-0.1	-1.2	/	/
COc1cc2nc(CN(C)Cc3cc(C)no3)nc(N)c2cc1OC	-31.0	16.7	0.2	2.8	/	/
COc1ccc(S(=O)(=O)/N=C2/NC(=O)/C(=C\c3ccco3)S2)cc1	6.3	13.7	0.1	7.4*	-0.6	-1.1
Cn1c(=O)[nH]c(=O)c2c1nc(NN)n2CC(O)COc1ccccc1 (centres undefined)	1.3	-12.3	0.3	0.6	/	/
COc1ccc(-c2nc(NCCc3ccc(O)cc3)nc(OC)n2)cn1	-3.8	4.3	0.0	5.9*	-0.9	-8.0
Cc1c(C(=O)Nc2ccc(-c3nc4ccccc4s3)cc2)oc2ccccc12	-44.9	14.1	0.1	-0.1	/	/
CCOC(=O)CC(=O)c1cc2ccc(N(CC)CC)cc2oc1=O	-17.3	-2.1	0.3	5.4*	0.0	12.1
CC1(C(=O)NNC(=S)NCc2ccco2)CC1(Cl)Cl (centres undefined)	2.5	10.6	0.1	5.3*	0.5	5.3
Cc1cccc(N(CCCN2C(=O)c3cccc4cccc(c34)C2=O)C(=O)c2cccs2)c1	-1.7	-7.5	0.1	5.7*	1.7	11.9
CC1CC(C)CN(c2ccc(N3C(=O)CC(C)C3=O)cc2[N+](=O)[O-])C1 (centres undefined)	1.1	5.0	0.0	6.5*	0.5	0.8
COCCNCCOc1ccc(C)cc1C	-4.5	35.2	-0.1	8.1*	1.7	17.4
C=C1C(=O)OC2CC3(C)CCCC(C)C3=CC12 (centres undefined)	11.5	6.0	0.1	6.2*!	0.5	2.7
CCNC(=O)C(=O)NCC1CCCN1S(=O)(=O)c1ccccc1 (centres undefined)	0.1	23.0	0.3	7.2*	-0.6	1.0
SMILES	TEAD-YAP block	MITF inh	FBW7 activator	GPR151 activ	GPR151 conf act	GPR119 counter
CC(C)(C)C(=O)COC(=O)c1ccc(S(C)(=O)=O)c([N+](=O)[O-])c1	2.1	3.7	0.1	0.8	/	/
COc1cccc(-n2cc(C(=O)NC3CCCCCC3)c3ccccc3c2=O)c1	-0.5	-15.0	0.2	1.0	/	/
CC(C)=CCN1CCN(Cc2sccc2C)CC1CCO (centres undefined)	-14.2	0.3	0.0	12.2*	1.6	14.5
COc1ccc(/C=C/C(=O)Nc2sc3c(c2C(=O)NCc2cccnc2)CCCC3)cc1	5.8	6.4	0.3	6.7*	1.1	-6.0
COc1ccc(CCNc2nc(-c3ccc(C(N)=O)cc3)nc3c2ncn3C2CCCCC2)cc1	8.7	-0.5	0.0	-1.2	/	/
COc1cc(OC)c2c(c1)C1C=CCC1C(c1ccc(OC)c([N+](=O)[O-])c1)N2 (centres undefined)	2.0	11.8	0.0	1.2	/	/
COc1ccc(NC(=O)C2CCN(c3nnc(N4CCCC4=O)s3)CC2)cc1	0.6	-5.4	-0.2	6.3*	1.1	-4.2
Cc1ccc(N2C(=O)c3ccc(C(=O)N4CCCCC4C)cc3C2=O)cc1 (centres undefined)	3.2	14.8	0.1	5.0*	-0.1	10.8
CCNc1nc(NCc2cccnc2)c2ncn(C(C)C)c2n1	-0.1	5.0	-0.1	-0.7	/	/
Cc1cccc(OCC(=O)Nc2ccc(-c3nc4ccccc4[nH]3)cc2)c1	-25.8	11.8	0.9	-2.5	/	/
COc1ccc(-c2nc3ncnc(N)c3[nH]2)cc1	-8.0	20.6	0.0	0.8	/	/
c1ccc(-c2cc(N3CCCCC3)nc(-c3ccncc3)n2)nc1	10.9	3.1	0.2	9.4*	-1.4	-6.2
O=C(COC(=O)c1cc([N+](=O)[O-])ccc1NCCO)Nc1ccc(F)cc1F	-17.1	-0.7	-0.1	5.6*	0.2	-5.1
CC(C)(C)C#C/C=N/n1nnc(-c2ccccc2)n1	-2.8	8.0	-0.1	5.8*	-0.5	-4.3
COc1ccc([N+](=O)[O-])cc1NS(=O)(=O)c1ccc(Cl)c(C(=O)O)c1	8.3	-10.7	0.1	0.3	/	/
Cc1nc2nc(CNC(=O)OC(C)(C)C)nn2c(C)c1CCC(=O)NCc1cccnc1	7.7	3.2	-0.2	-1.4	/	/
CCC1(C2CCN(Cc3ccoc3)CC2)NC(=O)N(CCc2ccc(OC)cc2)C1=O (centres undefined)	3.4	-16.6	-0.2	13.5*	0.2	7.0
Oc1ccccc1CNc1cc2c(cc1Br)OCCO2	-1.6	9.6	-0.3	19.0*	0.3	-1.6
COc1cc(CN2CCN(c3ccccc3OC)CC2)c([N+](=O)[O-])cc1OC	1.9	20.8	0.1	0.3	/	/
COc1ccc(OCC(=O)N/N=C/c2cc3c(cc2[N+](=O)[O-])OCO3)cc1	-6.1	-1.2	-0.1	10.2*	-0.4	-14.7
CC(C)(C)C(=O)COC(=O)CCC(=O)c1cccs1	-10.1	5.6	0.1	6.1*	0.2	8.0
c1ccc(-n2cnc3c(Nc4ccc(N5CCOCC5)cc4)nc(Nc4ccc5ncccc5c4)nc32)cc1	3.6	-1.0	-0.4	0.8	/	/
CCCCn1c(O)c(Nc2ccc3c(c2)=NC(=O)N=3)c2ccccc21	1.8	0.8	-0.1	6.8*	1.1	11.5
CNS(=O)(=O)c1cccc(C(=O)OCC(=O)C(C)(C)C)c1	-2.8	-2.2	-0.1	7.1*	0.1	8.0
